From PubChem BioAssay (Tox21) come the findings set out here.

Results filed as inconclusive are left out. Entries that show only a call come without a potency. A number with no mark means an inactive call. The source made the active and inactive calls. Calls come from the whole dose curve; as a rule, active = well fitted curve in the direction sought with a large enough effect in the repeat runs; inconclusive = weak or mixed curves; inactive = no such curve, though single readings can be large; an effect the other way counts as inactive or inconclusive.
Note: nearly all actives have a fitted effect of over 50% in size.
Potency is the fitted concentration of half-maximal effect.

Cytochrome P450 3A4 (Homo sapiens), sequence (P08684 whole entry, looked up): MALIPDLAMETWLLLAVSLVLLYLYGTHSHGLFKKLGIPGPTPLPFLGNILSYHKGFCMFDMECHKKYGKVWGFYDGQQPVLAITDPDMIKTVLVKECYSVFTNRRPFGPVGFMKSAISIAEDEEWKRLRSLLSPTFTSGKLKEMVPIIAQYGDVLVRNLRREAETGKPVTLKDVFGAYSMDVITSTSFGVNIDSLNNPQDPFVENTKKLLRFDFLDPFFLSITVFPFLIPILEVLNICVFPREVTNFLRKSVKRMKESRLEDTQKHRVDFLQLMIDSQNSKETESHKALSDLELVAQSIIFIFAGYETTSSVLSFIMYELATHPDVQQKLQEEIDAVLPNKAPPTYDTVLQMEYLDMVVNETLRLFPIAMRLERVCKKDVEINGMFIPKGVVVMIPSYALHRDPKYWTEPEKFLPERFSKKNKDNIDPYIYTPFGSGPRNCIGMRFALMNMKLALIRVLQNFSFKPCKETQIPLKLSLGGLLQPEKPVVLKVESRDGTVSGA

One test deals with Voltage-gated inwardly rectifying potassium channel KCNH2 (Homo sapiens) (UniProt Q12809). Nature of the test: Human Ether-a-go-go-Related Gene (hERG) channel small molecule antagonists: fluorescence cell-based qHTS assay (AID 1671200). The conditions noted are these: hERG-U2OS cells, FluxOR thallium flux fluorescence; series mostly up to 76.8 µM. In a few lines: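 Thallium flux as potassium surrogate: FluxOR II dye loaded 1 h at room temperature into hERG-expressing U2OS cells, then stimulus buffer added after 10 min. Kinetic 480 nm excitation/540 nm emission read, 2 min.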
Voltage-gated inwardly rectifying potassium channel KCNH2 (Homo sapiens), sequence (Q12809 whole entry, looked up): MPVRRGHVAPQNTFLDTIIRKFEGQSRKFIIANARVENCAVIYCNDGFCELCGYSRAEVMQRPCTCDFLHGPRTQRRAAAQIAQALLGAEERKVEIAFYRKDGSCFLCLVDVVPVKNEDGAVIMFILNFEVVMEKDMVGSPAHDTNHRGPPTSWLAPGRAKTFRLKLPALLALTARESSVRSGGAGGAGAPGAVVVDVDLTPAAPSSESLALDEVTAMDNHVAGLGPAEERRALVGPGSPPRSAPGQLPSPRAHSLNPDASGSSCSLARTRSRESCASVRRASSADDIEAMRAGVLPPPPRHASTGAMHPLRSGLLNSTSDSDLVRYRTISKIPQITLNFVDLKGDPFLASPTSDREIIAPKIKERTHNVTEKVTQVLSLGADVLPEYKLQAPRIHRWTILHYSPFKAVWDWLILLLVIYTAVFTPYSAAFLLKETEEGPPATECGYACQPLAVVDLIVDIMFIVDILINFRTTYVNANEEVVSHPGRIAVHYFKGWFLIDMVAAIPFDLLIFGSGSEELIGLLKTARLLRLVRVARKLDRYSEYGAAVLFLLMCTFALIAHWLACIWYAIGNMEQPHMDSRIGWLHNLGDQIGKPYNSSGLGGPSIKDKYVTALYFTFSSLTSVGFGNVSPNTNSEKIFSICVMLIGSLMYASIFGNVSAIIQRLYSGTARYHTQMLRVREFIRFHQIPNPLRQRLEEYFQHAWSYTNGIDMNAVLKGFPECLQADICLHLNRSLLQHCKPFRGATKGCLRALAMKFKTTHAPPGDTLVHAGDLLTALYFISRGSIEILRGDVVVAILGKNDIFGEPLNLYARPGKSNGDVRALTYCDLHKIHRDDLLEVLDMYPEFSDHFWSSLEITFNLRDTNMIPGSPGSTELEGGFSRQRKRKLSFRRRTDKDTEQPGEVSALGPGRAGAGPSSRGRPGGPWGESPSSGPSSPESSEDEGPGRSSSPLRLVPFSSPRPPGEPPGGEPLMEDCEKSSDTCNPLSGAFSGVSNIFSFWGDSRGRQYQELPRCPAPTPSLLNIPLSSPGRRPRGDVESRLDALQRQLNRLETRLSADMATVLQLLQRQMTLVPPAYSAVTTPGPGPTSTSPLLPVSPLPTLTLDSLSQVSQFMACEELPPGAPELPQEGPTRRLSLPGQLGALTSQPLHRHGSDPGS
Background: Block of hERG is tested as a sign of cardiac risk.
With `CCCCCCCC/C=C\CCCCCCCC(=O)OCC`, the Potency result was “inactive”. Regarding `S=C([S-])NCCNC(=S)[S-].[Mn+2]`, the Potency entry is “inactive”. Same read-out and setting: the entry for `CCOC(=O)C(F)(F)F` is “inactive”. On the same count and under the same terms, the entry for `CC(C)CC(=O)C1C(=O)c2ccccc2C1=O` is “inactive”; for `O=C(CS)Nc1ccccc1` it is “inactive”.

As for `CC(C)O.CC(C)O.CCOC(=O)/C=C(\C)O.CCOC(=O)/C=C(\C)O.[Ti]`, the Potency entry was “inactive”.

For `CO[C@@H]1[C@H](OC(=O)/C=C/C=C/C=C/C=C/C(=O)O)CC[C@]2(CO2)[C@H]1[C@@]1(C)O[C@@H]1CC=C(C)C`, the Potency result is “inactive”. On the same count and under the same terms, the entry for `CCC(C)O` (stereo not drawn) is “inactive”. Consider `NCC(=O)CCC(=O)O`, for which the Potency entry was “inactive”.

For `CC(=O)OC[C@H]1O[C@@H](n2ncc(=O)[nH]c2=O)[C@H](OC(C)=O)[C@@H]1OC(C)=O`, the Potency entry is “inactive”. The same measure, in the same setting: the entry for `O=S(=O)(Oc1ccc(Cl)cc1)c1ccccc1` is “inactive”; for `CCO[C@H](Cc1ccc(OCCc2ccc(OS(C)(=O)=O)cc2)cc1)C(=O)O` it is “inactive”. Same read-out and setting: the entry for `CCn1cc(C(=O)O)c(=O)c2cnc(N3CCNCC3)nc21` is “inactive”. Regarding `Cc1cccc(C)c1NC(=O)CN(CC(=O)O)CC(=O)O`, the Potency entry was “inactive”. As to `COc1ccc2cccc(CCNC(C)=O)c2c1`, the Potency result was “inactive”.

In the case of `CCO[Si](CCCCl)(OCC)OCC`, the Potency result was “inactive”. `Brc1c2ccccc2c(Br)c2ccccc12`: the activity change, negative = inhibition was -0.46% [at 6.97 µM].

As for `COc1cc(Cl)c(OC)cc1N`, the Potency result was “inactive”.

In the case of `Cc1[nH]c(C)c(Cl)c(=O)c1Cl`, the activity change, negative = inhibition was -0.502% [at 15.8 µM]. As for `Cc1ccc(C(=O)Oc2ccc(C(O)CNC(C)(C)C)cc2OC(=O)c2ccc(C)cc2)cc1` (stereo not drawn), the Potency is 6.74 µM (active). Same read-out and setting: the entry for `CCCn1cnc2c1c(=O)n(CCCCC(C)=O)c(=O)n2C` is “inactive”.

The next test has as its target Cytochrome P450 3A4 (Homo sapiens) (UniProt P08684). Nature of the test: Cytochrome P450 Family 3 Subfamily A Member 4 (CYP3A4) small molecule antagonists: luciferase reporter qHTS assay (AID 1671201). As to conditions: P450-Glo CYP3A4 enzyme, luciferin luminescence, 1 h; series mostly up to 115 µM. In a few lines:
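Recombinant human CYP3A4 converts a proluciferin substrate to luciferin over 1 h at room temperature after NADPH regeneration solution is added (compound preincubated 10 min); detection reagent stops reaction, luminescence read 20 min later as relative units.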
For `CC(C)(COC(=O)c1ccccc1)COC(=O)c1ccccc1`, the Potency entry was “inactive”.

Consider `CCOC(=O)C(F)(F)F`, for which the Potency result was “inactive”. With `CCCCCCCN`, the Potency entry was “inactive”. The same measure, in the same setting: under `c1ccc(-c2ccccn2)nc1` stands “inactive”; under `CC(C)(C)Cl`, “inactive”. Take `CC(C)=CCC/C(C)=C/CC/C(C)=C/CO`: the Potency was 25.2 µM (active).

On to `CC(C)CC(=O)C1C(=O)c2ccccc2C1=O`, for which the Potency result is “inactive”. Turning to `Nc1cccc(S(=O)(=O)c2cccc(N)c2)c1`, the Potency is 10 µM (active).

Turning to `NCC(=O)CCC(=O)O`, the Potency result is “inactive”. Still for that read-out and setting: under `CC(=O)OC[C@H]1O[C@@H](n2ncc(=O)[nH]c2=O)[C@H](OC(C)=O)[C@@H]1OC(C)=O` stands “inactive”. For `O=S(=O)(Oc1ccc(Cl)cc1)c1ccccc1`, the Potency result was “inactive”. The same measure, in the same setting: under `CCO[C@H](Cc1ccc(OCCc2ccc(OS(C)(=O)=O)cc2)cc1)C(=O)O` stands “inactive”. For `CCn1cc(C(=O)O)c(=O)c2cnc(N3CCNCC3)nc21`, the Potency result is “inactive”. Still for that read-out and setting: under `O=C(O)c1ccc(-n2nc(-c3ccccc3O)nc2-c2ccccc2O)cc1` stands “inactive”; under `Cc1cccc(C)c1NC(=O)CN(CC(=O)O)CC(=O)O`, “inactive”; under `O=C(NCC1CN(c2ccc(N3CCOCC3=O)cc2)C(=O)O1)c1ccc(Cl)s1` (stereo not drawn), “inactive”.

Regarding `CCO[Si](CCCCl)(OCC)OCC`, the Potency was 3.53 µM (active).

Regarding `Brc1c2ccccc2c(Br)c2ccccc12`, the activity change, negative = inhibition is 1.1% [at 10.5 µM].

With `COc1cc(Cl)c(OC)cc1N`, the Potency was 31.7 µM (active). Regarding `C=CC(=O)OCCOCCOC(=O)C=C`, the Potency entry is “inactive”. For the compound `Cc1[nH]c(C)c(Cl)c(=O)c1Cl`, the activity change, negative = inhibition was 19.3% [at 23.6 µM].

On to `CCCn1cnc2c1c(=O)n(CCCCC(C)=O)c(=O)n2C`, for which the Potency entry was “inactive”.
